Inconclusive results are not listed. Active and inactive are the calls of the source. Unless noted, the call rests on the fitted dose curve.
Experiments:
[1] = Nuclear factor erythroid 2-related factor 2/antioxidant responsive element (Nrf2/ARE) small molecule agonists: qHTS cell viability counter screen in human keratinocytes (AID 1919968; active means well fitted curve in the direction sought with a large enough effect in the repeat runs; an effect the other way counts as inactive or inconclusive; further: nearly all actives have a fitted effect of over 55% in size)
Method in brief: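 KeratinoSens cells (HaCaT keratinocytes stably carrying an ARE-luciferase reporter) were seeded at 1,500 cells/well and rested 5 h at 37 C/5% CO2. They were then exposed to compounds in DMSO for 23 h. Viability was read by CellTiter-Fluor fluorescence after 1 h.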

[2] = Nuclear factor erythroid 2-related factor 2/antioxidant responsive element (Nrf2/ARE) small molecule agonists: luciferase reporter gene qHTS assay in human keratinocytes (AID 1919969); further: nearly all actives have a fitted effect of over 35% in size
[3] = molecular target: Gonadotropin-releasing hormone receptor (Homo sapiens) (UniProt P30968); test: Human gonadotropin-releasing hormone receptor (GnRHR) small molecule agonists, calcium flux assay in GnRHR-HEK293 cells (AID 1920063); further: nearly all actives have a fitted effect of over 35% in size
Sequence of Gonadotropin-releasing hormone receptor (Homo sapiens) (P30968 whole entry, looked up): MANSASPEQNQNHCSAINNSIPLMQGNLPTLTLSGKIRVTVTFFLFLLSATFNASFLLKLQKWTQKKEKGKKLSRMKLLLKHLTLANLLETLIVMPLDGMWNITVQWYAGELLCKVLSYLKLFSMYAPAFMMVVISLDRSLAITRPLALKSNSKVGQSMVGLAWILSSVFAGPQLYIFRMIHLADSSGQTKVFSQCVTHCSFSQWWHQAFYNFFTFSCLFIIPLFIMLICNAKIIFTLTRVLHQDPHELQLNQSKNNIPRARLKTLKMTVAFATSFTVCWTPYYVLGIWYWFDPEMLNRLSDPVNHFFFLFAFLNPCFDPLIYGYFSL
Method in brief: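 HEK293 cells stably expressing human GnRHR were plated 18 h at 37 °C, loaded with calcium dye 1 h at 37 °C, then given compound in agonist mode; fluorescence (Ex/Em 480/540) read kinetically for 3 min at 1 s intervals.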

[4] = molecular target: KiSS-1 receptor (Homo sapiens) (UniProt Q969F8); test: Human kisspeptin (KISS1R) small molecule agonists, calcium flux assay in KISS1R-HEK293 cells (AID 1920064; active means well fitted curve in the direction sought with a large enough effect in the repeat runs; an effect the other way counts as inactive or inconclusive)
Sequence of KiSS-1 receptor (Homo sapiens) (Q969F8 whole entry, looked up): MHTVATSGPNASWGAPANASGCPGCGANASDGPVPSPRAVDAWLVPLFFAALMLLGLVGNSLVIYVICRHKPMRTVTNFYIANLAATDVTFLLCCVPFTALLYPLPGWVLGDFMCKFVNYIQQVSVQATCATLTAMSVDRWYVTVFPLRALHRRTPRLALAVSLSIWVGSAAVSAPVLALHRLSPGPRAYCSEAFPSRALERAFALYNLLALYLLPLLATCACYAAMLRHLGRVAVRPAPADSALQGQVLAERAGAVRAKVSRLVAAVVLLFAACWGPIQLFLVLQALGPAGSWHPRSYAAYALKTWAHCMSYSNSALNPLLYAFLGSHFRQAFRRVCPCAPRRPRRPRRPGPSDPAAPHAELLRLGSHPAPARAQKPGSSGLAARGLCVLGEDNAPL
Method in brief: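 HEK293 cells stably expressing human KISS1R were plated 18 h at 37 °C, loaded with calcium dye for 1 h at 37 °C, then given compound by pin tool. Fluorescence (Ex/Em 480/540) was read kinetically for 3 min.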

[5] = G protein-coupled receptor (GPCR) small molecule agonists, calcium flux assay: HEK293 wild type cell line counter screen (AID 1920065)
Method in brief: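 Cells were plated and cultured 18 h at 37 C/5% CO2, then loaded with calcium dye for 1 h at 37 C. Compounds in DMSO were pin-transferred in agonist mode, and fluorescence (Ex/Em 480/540) was read kinetically for 3 min at 1 s intervals.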

[6] = p53 small molecule agonists, cell-based qHTS assay with human liver microsomes (AID 1963577);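 further: p53 response element beta-lactamase reporter cells with liver microsomes plus NADPH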
Method in brief: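 Metabolically competent format: test substances, human liver microsomes and NADPH (both 0.5 mg/mL final) incubated with p53RE-bla cells 16 h at 37 C. Beta-lactamase reporter signal then quantified by fluorescence.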

[7] = p53 small molecule agonists, cell-based qHTS assay with rat liver microsomes (AID 1963578)
Method in brief: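 Each plate received p53RE-bla cells, then compound, then rat liver microsomes and NADPH (both 0.5 mg/mL final). Plates were held 16 h at 37 C, and beta-lactamase activity was detected with LiveBLAzer over 2 h.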

[8] = p53 small molecule agonists, cell-based qHTS assay with human liver microsomes: qHTS cell viability counter screen (AID 1963579); further: nearly all actives have a fitted effect of over 45% in size
Method in brief: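 Tox21 library compounds, delivered from DMSO stocks, were tested on p53RE-bla cells together with 0.5 mg/mL human liver microsomes and 0.5 mg/mL NADPH (final) over 16 h at 37 C; CellTiter-Glo luminescence served as the cytotoxicity measure.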

[9] = p53 small molecule agonists, cell-based qHTS assay with rat liver microsomes: qHTS cell viability counter screen (AID 1963580); further: nearly all actives have a fitted effect of over 45% in size
Method in brief: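 Intracellular ATP, by CellTiter-Glo luminescence, defines viability. HCT-116 p53RE-bla cells, 4,000 per well, were compound-treated in the presence of rat liver microsomes and NADPH for 16 h at 37 C.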

[10] = p53 small molecule agonists, cell-based qHTS assay: qHTS cell viability counter screen (AID 1963581); further: nearly all actives have a fitted effect of over 45% in size
Method in brief: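 p53RE-bla HCT-116 cells were exposed to compounds for 16 h at 37 C; after the beta-lactamase FRET read in the same wells, CellTiter-Glo was added and luminescence (intracellular ATP) read after 30 min at room temperature.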

[11] = p53 small molecule agonists, cell-based qHTS assay (AID 1963582; active means well fitted activation curve with a large enough effect in the signal ratio in the repeat runs, not every such curve was filed as active; the % refers to the signal ratio)
Method in brief: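 p53RE-bla beta-lactamase reporter cells rested 5 h at 37 C/5% CO2, then received compounds in DMSO by pin transfer and were incubated 16 h at 37 C. LiveBLAzer B/G FRET substrate was loaded for 2 h at room temperature before fluorescence reading.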

[12] = molecular target: 5-hydroxytryptamine receptor 2A (Homo sapiens) (UniProt P28223); test: 5-hydroxytryptamine receptor 2A (HTR2A) small molecule antagonists, cell-based qHTS assay (AID 1963586); further: nearly all actives have a fitted effect of over 45% in size
Sequence of 5-hydroxytryptamine receptor 2A (Homo sapiens) (P28223 whole entry, looked up): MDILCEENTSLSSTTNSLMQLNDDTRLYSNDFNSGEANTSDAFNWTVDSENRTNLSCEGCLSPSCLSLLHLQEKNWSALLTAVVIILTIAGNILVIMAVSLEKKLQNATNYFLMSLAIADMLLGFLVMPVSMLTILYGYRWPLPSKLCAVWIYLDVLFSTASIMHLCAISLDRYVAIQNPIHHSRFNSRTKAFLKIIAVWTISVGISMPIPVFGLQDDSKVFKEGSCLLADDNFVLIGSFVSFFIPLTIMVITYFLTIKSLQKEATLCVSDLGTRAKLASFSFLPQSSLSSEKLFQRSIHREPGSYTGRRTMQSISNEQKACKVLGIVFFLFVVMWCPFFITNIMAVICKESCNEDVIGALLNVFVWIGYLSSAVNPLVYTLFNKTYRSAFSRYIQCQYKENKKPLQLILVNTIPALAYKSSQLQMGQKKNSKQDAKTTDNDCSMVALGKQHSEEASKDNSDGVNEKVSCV
Method in brief: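 Antagonist-mode intracellular calcium assay: DOI (4 nM) added after 5 min compound pre-incubation at room temperature to dye-loaded HTR2A-CHO cells. Fluorescence followed for 3 min, sampled every second.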

[13] = molecular target: 5-hydroxytryptamine receptor 2A (Homo sapiens) (UniProt P28223); test: 5-hydroxytryptamine receptor 2A (HTR2A) small molecule agonists, cell-based qHTS assay (AID 1963587); further: nearly all actives have a fitted effect of over 30% in size
Method in brief: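 Kinetic calcium-flux fluorescence (2 min, 1 sec intervals) after compound addition in agonist mode. HTR2A-CHO cells were cultured 18 h, then dye-loaded 1 h at 37 C.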

[14] = molecular target: Muscarinic acetylcholine receptor M1 (Homo sapiens) (UniProt P11229); test: Cholinergic receptor muscarinic 1 (CHRM1) small molecule antagonists, cell-based qHTS assay (AID 1963588); further: nearly all actives have a fitted effect of over 40% in size
Sequence of Muscarinic acetylcholine receptor M1 (Homo sapiens) (P11229 whole entry, looked up): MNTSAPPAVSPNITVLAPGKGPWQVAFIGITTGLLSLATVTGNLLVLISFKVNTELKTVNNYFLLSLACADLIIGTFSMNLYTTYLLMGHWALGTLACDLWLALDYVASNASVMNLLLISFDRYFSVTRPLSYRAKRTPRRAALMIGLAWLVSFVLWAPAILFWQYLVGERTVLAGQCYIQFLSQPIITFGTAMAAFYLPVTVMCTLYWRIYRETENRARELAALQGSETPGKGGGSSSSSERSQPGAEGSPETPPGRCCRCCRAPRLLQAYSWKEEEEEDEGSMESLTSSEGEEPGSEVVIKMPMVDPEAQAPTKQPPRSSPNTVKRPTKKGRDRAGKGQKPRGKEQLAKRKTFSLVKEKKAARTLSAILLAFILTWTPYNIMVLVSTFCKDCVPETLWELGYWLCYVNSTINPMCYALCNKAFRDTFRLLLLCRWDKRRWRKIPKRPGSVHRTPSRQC
Method in brief: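 CHRM1-CHO calcium-flux assay, antagonist mode. Cells were seeded 18 h, dye-loaded 1 h at 37 C and given compound for 5 min at RT, then acetylcholine was added at 50nM. FDSS fluorescence was read 3 min; 15 concentrations, three runs.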

[15] = molecular target: Muscarinic acetylcholine receptor M1 (Homo sapiens) (UniProt P11229); test: Cholinergic receptor muscarinic 1 (CHRM1) small molecule agonists, cell-based qHTS assay (AID 1963589); further: nearly all actives have a fitted effect of over 35% in size
Method in brief: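 CHO cells stably expressing human CHRM1, seeded 18 h at 37 C/5% CO2, dye-loaded 1 h at 37 C, then given compound in agonist mode; intracellular calcium fluorescence read kinetically at 1 s intervals. Fifteen concentrations, three independent runs.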

[16] = cAMP Responsive Elements (CRE) small molecule agonists, cell-based qHTS assay (AID 1963590)
Method in brief: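 CRE-bla HEK 293T cells in DMEM with 10% dialyzed FBS, NEAA, pyruvate and 25 mM HEPES were plated 18 h at 37 C/5% CO2, then exposed to compounds in DMSO for 3 h before LiveBLAzer B/G FRET substrate addition.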

[17] = molecular target: Beta-2 adrenergic receptor (Homo sapiens) (UniProt P07550); test: Adrenergic beta2 receptor (ADRB2) small molecule antagonists, cell-based qHTS assay (AID 1963592); further: series mostly up to about 92 µM; nearly all actives have a fitted effect of over 50% in size
Sequence of Beta-2 adrenergic receptor (Homo sapiens) (P07550 whole entry, looked up): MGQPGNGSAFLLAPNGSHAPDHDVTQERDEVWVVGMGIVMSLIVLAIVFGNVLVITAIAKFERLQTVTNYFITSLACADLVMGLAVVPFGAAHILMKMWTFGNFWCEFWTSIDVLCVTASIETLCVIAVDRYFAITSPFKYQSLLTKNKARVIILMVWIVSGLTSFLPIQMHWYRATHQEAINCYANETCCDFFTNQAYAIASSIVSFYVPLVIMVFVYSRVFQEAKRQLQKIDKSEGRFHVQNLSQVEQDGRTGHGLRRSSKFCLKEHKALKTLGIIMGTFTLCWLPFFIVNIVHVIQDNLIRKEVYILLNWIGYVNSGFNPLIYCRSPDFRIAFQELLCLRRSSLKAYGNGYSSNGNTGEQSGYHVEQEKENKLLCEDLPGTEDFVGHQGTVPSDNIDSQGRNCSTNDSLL
Method in brief: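 Cells (CHO, stable ADRB2 overexpression) incubated 18-20hr at 37C; compounds added from DMSO; agonist mix (1nM isoproterenol, 100uM IBMX, 25uM Ro-20-1724) added; 0.5hr RT; d2-cAMP and anti-cAMP-cryptate added; 1hr RT; 665/615 nm read.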

[18] = molecular target: D(2) dopamine receptor (Homo sapiens) (UniProt P14416); test: Dopamine D2 receptor (DRD2) small molecule agonists, cell-based qHTS assay (AID 1963594); further: nearly all actives have a fitted effect of over 35% in size
Sequence of D(2) dopamine receptor (Homo sapiens) (P14416 whole entry, looked up): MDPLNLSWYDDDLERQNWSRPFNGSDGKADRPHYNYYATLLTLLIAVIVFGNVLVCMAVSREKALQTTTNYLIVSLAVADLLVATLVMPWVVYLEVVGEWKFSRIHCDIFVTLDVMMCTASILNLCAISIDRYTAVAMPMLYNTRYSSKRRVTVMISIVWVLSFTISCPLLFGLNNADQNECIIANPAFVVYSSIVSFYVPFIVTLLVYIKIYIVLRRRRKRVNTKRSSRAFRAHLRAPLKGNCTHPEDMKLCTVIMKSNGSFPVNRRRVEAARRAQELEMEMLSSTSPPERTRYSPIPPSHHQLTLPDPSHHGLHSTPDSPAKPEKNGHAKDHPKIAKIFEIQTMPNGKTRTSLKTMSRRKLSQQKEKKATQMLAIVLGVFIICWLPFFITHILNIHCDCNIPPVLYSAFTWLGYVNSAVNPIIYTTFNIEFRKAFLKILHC
Method in brief: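 cAMP accumulation in DRD2-HEK293 cells measured by HTRF after 1 h detection; compounds added 10 min before NKH477 (200nM […]) forskolin-analogue stimulation, 30 min at room temperature, with Ro20-1724 present at 0.1 mM final.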

[19] = molecular target: D(2) dopamine receptor (Homo sapiens) (UniProt P14416); test: Dopamine D2 receptor (DRD2) small molecule antagonists, cell-based qHTS assay (AID 1963595; active means well fitted inhibition curve with a large enough effect in the signal ratio in the repeat runs, with a control signal flat; the % refers to the signal ratio)
Method in brief: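 DRD2-HEK293; 0.1 mM Ro20-1724; cpd 10 min RT; NKH477 200 nM + quinpirole 12 nM, 30 min RT; HTRF cAMP (cAMP-d2/anti-cAMP cryptate), 665/620 nm ratio after 1 h.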

[20] = cAMP Responsive Elements (CRE) small molecule antagonists, cell-based qHTS assay (AID 1963591; active means well fitted inhibition curve with a large enough effect in the signal ratio in the repeat runs, not every such curve was filed as active; the % refers to the signal ratio)
Method in brief: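 CRE-bla HEK293T cells were plated 18 h at 37 °C/5% CO2, pinned with compound in DMSO, then stimulated with NKH477 at 0.25 uM final for 3 h. LiveBLAzer B/G FRET substrate was added and plates incubated 2 h at room temperature.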

Measured: Potency

Oc1cccc2cc3cccc(O)c3c(O)c12
not listed: [20]
inactive: all other assays above

CCC=CC#N
not listed: [20]
inactive: all other assays above

O=C(OCCCCCOC(=O)c1ccccc1)c1ccccc1
not listed: [16]
inactive: all other assays above

Reference: PubChem BioAssay (Tox21)
